Data reported in the supplement of paper PMC10849652.
About 8,800 targets were measured; listed, in parts, are those with a hit and a random draw of the rest. About 0.5% of all pairs of compound and target were hits.

What was measured:
Test in all cases: log2 fold change, soluble protein after heating vs DMSO (PISA); higher = thermal stabilisation; K562 lysate, 10 uM; active = over 0.2 and 3.5 SD of the protein, either way, in both replicates (recomputed)
alvocidib = compound: CN1CC[C@H](c2c(O)cc(O)c3c(=O)cc(-c4ccccc4Cl)oc23)[C@H](O)C1 [alvocidib]
How it was run: (§1)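 Pellets of K562 cells were dounce-homogenised in PBS pH 7.4 with 1 mM MgCl2, and the crude extract was held at 1 mg/mL protein for a 30 min treatment with 10 μM compound. Aliquots were heated for 3 min over 48°C-58°C and pooled before NP-40 was added to 0.5% at 4°C. The supernatant from 21,000xg for 90 min was quantified by TMTpro 16plex LC-MS/MS with channel sums equalised. Values are reported from duplicates as log-two fold change in thermal stability relative to solvent controls.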

Tubastatin A = compound: CN1CCc2c(c3ccccc3n2Cc2ccc(C(=O)NO)cc2)C1 [Tubastatin A]
How it was run: as §1

[1] = compound: CNC(=O)C1=CC=CC=C1NC2=NC(=NC=C2Cl)NC3=C(C=C(C=C3)N4CCOCC4)OC
How it was run: as §1

defactinib = compound: CNC(=O)c1ccc(Nc2ncc(C(F)(F)F)c(NCc3nccnc3N(C)S(C)(=O)=O)n2)cc1 [defactinib]
How it was run: as §1

[2] = compound: CNc1nc(-c2ccc3c(N)n[nH]c3c2)cc(N2C[C@@H](C(=O)NC3CCCCC3)CC[C@H]2C)n1
How it was run: as §1

encorafenib = compound: COC(=O)N[C@@H](C)CNc1nccc(-c2cn(C(C)C)nc2-c2cc(Cl)cc(NS(C)(=O)=O)c2F)n1 [encorafenib]
How it was run: as §1

[3] = compound: COC(=O)[C@H](CCSC)NC(=O)C1=C(C=C(C=C1)NC[C@H](CS)N)C2=CC=CC=C2
How it was run: as §1

alisertib = compound: COc1cc(Nc2ncc3c(n2)-c2ccc(Cl)cc2C(c2c(F)cccc2OC)=NC3)ccc1C(=O)O [alisertib]
How it was run: as §1

[4] = compound: COc1cc2nc(-c3cc(F)ccc3O)nc(N[C@@H]3CNC[C@H]3C(C)(C)O)c2cc1OC
How it was run: as §1

gefitinib = compound: COc1cc2ncnc(Nc3ccc(F)c(Cl)c3)c2cc1OCCCN1CCOCC1 [gefitinib]
How it was run: as §1

lapatinib = compound: CS(=O)(=O)CCNCc1ccc(-c2ccc3ncnc(Nc4ccc(OCc5cccc(F)c5)c(Cl)c4)c3c2)o1 [lapatinib]
How it was run: as §1

pictilisib = compound: CS(=O)(=O)N1CCN(Cc2cc3nc(-c4cccc5[nH]ncc45)nc(N4CCOCC4)c3s2)CC1 [pictilisib]
How it was run: as §1

crizotinib = compound: C[C@@H](Oc1cc(-c2cnn(C3CCNCC3)c2)cnc1N)c1c(Cl)ccc(F)c1Cl [crizotinib]
How it was run: as §1

[5] = compound: C[C@H](C1=CC=C(C=C1)C(=O)NC2=C3C=CNC3=NC=C2)N
How it was run: as §1

duvelisib = compound: C[C@H](Nc1ncnc2nc[nH]c12)c1cc2cccc(Cl)c2c(=O)n1-c1ccccc1 [duvelisib]
How it was run: as §1

gandotinib = compound: Cc1cc(Nc2cc(CN3CCOCC3)c3nc(C)c(Cc4ccc(Cl)cc4F)n3n2)n[nH]1 [gandotinib]
How it was run: as §1

tozasertib = compound: Cc1cc(Nc2cc(N3CCN(C)CC3)nc(Sc3ccc(NC(=O)C4CC4)cc3)n2)n[nH]1 [tozasertib]
How it was run: as §1

doramapimod = compound: Cc1ccc(-n2nc(C(C)(C)C)cc2NC(=O)Nc2ccc(OCCN3CCOCC3)c3ccccc23)cc1 [doramapimod]
How it was run: as §1

bafetinib = compound: Cc1ccc(NC(=O)c2ccc(CN3CC[C@H](N(C)C)C3)c(C(F)(F)F)c2)cc1Nc1nccc(-c2cncnc2)n1 [bafetinib]
How it was run: as §1

[6] = compound: Cc1cccc(CC(=O)N2CCc3c2ccc(-c2cn(C)c4ncnc(N)c24)c3F)n1
How it was run: as §1

Measured: log2 fold change

EXOC1 (UniProt Q9NV70)
inactive: alvocidib 0.01 | Tubastatin A -0.139 | [1] 0.006 | defactinib 0.022 | [2] -0.086 | encorafenib 0.014 | [3] 0.012 | alisertib 0.007 | [4] -0.015 | gefitinib 0.015 | lapatinib -0.013 | pictilisib 0.029 | crizotinib -0.041 | [5] 0.04 | duvelisib 0.016 | gandotinib -0.186 | tozasertib -0.004 | doramapimod 0.023 | bafetinib -0.04 | [6] 0.024

FTL (UniProt P02792)
inactive: alvocidib 0.013 | Tubastatin A 0.187 | [1] -0.04 | defactinib 0.15 | [2] -0.097 | encorafenib 0.145 | [3] -0.076 | alisertib 0.067 | [4] 0.007 | gefitinib -0.024 | lapatinib -0.072 | pictilisib -0.027 | crizotinib -0.066 | [5] -0.022 | duvelisib -0.001 | gandotinib 0.068 | tozasertib 0.008 | doramapimod -0.024 | bafetinib -0.052 | [6] -0.018

FTSJ3 (UniProt Q8IY81)
inactive: alvocidib 0.031 | Tubastatin A -0.073 | [1] -0.018 | defactinib 0.026 | [2] 0.007 | encorafenib -0.028 | [3] 0.031 | alisertib 0.005 | [4] -0.036 | gefitinib 0.004 | lapatinib 0.013 | pictilisib 0.023 | crizotinib -0.037 | [5] -0.031 | duvelisib -0.01 | gandotinib -0.019 | tozasertib -0.019 | doramapimod -0.025 | bafetinib 0.013 | [6] 0.031

FYN (UniProt P06241)
Chain of UniProt P06241 (P06241 whole entry, looked up): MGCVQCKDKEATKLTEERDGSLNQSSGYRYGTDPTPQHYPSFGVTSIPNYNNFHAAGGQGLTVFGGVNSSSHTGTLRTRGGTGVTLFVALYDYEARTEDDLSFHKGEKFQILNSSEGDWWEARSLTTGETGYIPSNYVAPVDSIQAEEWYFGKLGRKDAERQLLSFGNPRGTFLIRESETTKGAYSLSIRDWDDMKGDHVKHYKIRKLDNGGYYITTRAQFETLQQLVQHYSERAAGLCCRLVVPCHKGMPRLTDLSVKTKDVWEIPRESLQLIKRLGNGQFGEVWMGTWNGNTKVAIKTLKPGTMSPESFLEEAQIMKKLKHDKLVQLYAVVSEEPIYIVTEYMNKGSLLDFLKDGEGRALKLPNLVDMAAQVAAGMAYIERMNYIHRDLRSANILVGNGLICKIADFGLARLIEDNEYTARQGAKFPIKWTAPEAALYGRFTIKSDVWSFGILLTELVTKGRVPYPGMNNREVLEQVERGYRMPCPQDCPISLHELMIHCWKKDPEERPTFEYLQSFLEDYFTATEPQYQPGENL
inactive: alvocidib -0.078 | Tubastatin A 0.03 | [1] -0.009 | defactinib 0.038 | [2] -0.069 | encorafenib 0.092 | [3] -0.121 | [4] 0.005 | lapatinib 0.007 | pictilisib -0.201 | crizotinib 0.12 | [5] -0.092 | duvelisib -0.019 | tozasertib 0.054 | doramapimod -0.04 | bafetinib 0.198 | [6] -0.057
active: gandotinib 0.422

EWSR1 isoform 5 (UniProt Q01844)
Chain of UniProt Q01844 (Q01844 whole entry, looked up): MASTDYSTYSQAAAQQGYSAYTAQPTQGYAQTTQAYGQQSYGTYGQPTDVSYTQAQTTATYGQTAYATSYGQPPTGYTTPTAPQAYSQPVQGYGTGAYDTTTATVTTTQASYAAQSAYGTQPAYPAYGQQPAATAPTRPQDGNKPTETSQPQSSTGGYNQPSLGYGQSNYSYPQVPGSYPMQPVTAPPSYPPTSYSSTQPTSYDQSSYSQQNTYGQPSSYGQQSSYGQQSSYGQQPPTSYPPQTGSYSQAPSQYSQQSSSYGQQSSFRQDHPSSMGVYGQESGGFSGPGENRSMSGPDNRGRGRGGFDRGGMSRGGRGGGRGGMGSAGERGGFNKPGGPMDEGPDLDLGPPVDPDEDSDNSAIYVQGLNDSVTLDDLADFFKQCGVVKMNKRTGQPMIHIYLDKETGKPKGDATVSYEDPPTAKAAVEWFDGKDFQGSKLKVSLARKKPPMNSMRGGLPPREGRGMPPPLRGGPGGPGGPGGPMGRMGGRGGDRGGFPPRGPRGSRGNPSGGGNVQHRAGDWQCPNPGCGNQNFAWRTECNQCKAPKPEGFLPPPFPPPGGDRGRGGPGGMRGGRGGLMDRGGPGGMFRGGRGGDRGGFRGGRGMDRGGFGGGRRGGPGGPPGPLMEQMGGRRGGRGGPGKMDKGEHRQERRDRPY
inactive: alvocidib -0.002 | Tubastatin A 0.101 | [1] -0.017 | defactinib -0.011 | [2] 0.021 | encorafenib -0.022 | [3] -0.036 | alisertib 0.049 | [4] -0.005 | gefitinib -0.003 | lapatinib -0.008 | pictilisib 0.021 | crizotinib 0.048 | [5] -0.07 | duvelisib -0.047 | gandotinib 0.061 | tozasertib -0.016 | doramapimod -0.025 | bafetinib 0.031 | [6] 0.009

FAM76B (UniProt Q5HYJ3)
Chain of UniProt Q5HYJ3 (Q5HYJ3 whole entry, looked up): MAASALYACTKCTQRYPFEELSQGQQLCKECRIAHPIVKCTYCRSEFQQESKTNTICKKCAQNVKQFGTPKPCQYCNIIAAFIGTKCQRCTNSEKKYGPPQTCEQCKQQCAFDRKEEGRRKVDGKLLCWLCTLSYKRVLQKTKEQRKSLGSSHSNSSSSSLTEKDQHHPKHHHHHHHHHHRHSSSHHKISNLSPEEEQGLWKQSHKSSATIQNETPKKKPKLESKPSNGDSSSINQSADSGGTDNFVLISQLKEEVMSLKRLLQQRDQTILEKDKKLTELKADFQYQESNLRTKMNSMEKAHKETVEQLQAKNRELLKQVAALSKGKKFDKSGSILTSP
inactive: alvocidib -0.019 | Tubastatin A 0.012 | [1] 0.068 | defactinib 0.076 | [2] -0.002 | encorafenib 0.013 | [3] -0.146 | alisertib -0.02 | [4] 0.016 | gefitinib -0.018 | lapatinib -0.049 | crizotinib 0.028 | [5] -0.19 | duvelisib -0.02 | gandotinib 0.023 | tozasertib -0.021 | doramapimod -0.016
active: [6] 0.269

FNBP1L (UniProt Q5T0N5)
Chain of UniProt Q5T0N5 (Q5T0N5 whole entry, looked up): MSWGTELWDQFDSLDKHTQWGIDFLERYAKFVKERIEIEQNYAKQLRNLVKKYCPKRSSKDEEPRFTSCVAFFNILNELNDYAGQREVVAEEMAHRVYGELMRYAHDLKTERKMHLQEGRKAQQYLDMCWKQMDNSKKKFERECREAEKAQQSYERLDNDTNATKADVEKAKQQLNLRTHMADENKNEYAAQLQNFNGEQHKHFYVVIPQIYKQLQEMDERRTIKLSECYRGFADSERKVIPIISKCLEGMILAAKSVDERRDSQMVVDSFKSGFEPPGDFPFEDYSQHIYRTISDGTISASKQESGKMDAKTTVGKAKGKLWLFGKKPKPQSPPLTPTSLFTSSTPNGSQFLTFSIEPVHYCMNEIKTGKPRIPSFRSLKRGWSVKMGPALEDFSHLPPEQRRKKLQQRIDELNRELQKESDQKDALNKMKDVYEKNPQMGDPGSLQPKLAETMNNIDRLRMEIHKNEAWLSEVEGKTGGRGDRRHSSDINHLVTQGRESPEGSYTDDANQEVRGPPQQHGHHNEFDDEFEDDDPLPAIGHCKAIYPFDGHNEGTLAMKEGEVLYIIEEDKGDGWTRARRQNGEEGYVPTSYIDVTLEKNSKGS
inactive: alvocidib 0.04 | Tubastatin A -0.043 | [1] 0.023 | defactinib -0.066 | encorafenib 0.045 | [3] 0.034 | alisertib 0.005 | [4] -0.015 | gefitinib 0.099 | lapatinib 0.005 | pictilisib 0 | crizotinib -0.039 | [5] -0.023 | duvelisib -0.115 | gandotinib 0.002 | tozasertib -0.003 | doramapimod 0.113 | bafetinib -0.089 | [6] -0.026
active: [2] 0.357

ELF2 (UniProt Q15723)
Chain of UniProt Q15723 (Q15723 whole entry, looked up): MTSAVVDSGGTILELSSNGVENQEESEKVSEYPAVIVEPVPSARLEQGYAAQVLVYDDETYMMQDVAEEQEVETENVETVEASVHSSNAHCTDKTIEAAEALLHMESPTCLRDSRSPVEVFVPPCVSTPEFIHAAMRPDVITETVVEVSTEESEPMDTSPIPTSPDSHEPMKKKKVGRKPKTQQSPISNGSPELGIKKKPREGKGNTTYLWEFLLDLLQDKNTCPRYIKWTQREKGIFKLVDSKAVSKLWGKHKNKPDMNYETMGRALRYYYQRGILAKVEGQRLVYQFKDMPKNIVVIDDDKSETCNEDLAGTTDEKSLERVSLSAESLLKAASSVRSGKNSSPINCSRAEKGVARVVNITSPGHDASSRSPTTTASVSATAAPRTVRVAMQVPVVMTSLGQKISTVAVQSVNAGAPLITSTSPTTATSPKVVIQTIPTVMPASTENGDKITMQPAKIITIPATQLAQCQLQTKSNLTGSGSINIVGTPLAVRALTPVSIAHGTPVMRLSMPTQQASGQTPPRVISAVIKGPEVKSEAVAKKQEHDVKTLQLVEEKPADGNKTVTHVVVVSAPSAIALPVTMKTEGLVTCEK
active: lapatinib 0.256
inactive: alvocidib 0.023 | Tubastatin A 0.016 | [1] 0.024 | defactinib -0.013 | [2] -0.062 | encorafenib 0.028 | [3] 0.038 | alisertib -0.101 | [4] -0.06 | gefitinib 0.047 | pictilisib 0.039 | crizotinib -0.085 | [5] 0.033 | duvelisib 0.072 | gandotinib -0.046 | tozasertib -0.033 | doramapimod -0.042 | bafetinib -0.119 | [6] -0.075

DYNC1I2 isoform 2 (UniProt Q13409)
inactive: alvocidib 0.065 | Tubastatin A 0.002 | [1] -0.02 | defactinib 0.001 | [2] -0.039 | encorafenib 0.011 | [3] 0.056 | [4] 0.096 | lapatinib 0.029 | pictilisib 0.078 | crizotinib -0.031 | [5] 0.096 | duvelisib 0.015 | gandotinib -0.132 | tozasertib 0.001 | doramapimod -0.011 | bafetinib -0.041 | [6] -0.012

GEMIN5 (UniProt Q8TEQ6)
Chain of UniProt Q8TEQ6 (Q8TEQ6 whole entry, looked up): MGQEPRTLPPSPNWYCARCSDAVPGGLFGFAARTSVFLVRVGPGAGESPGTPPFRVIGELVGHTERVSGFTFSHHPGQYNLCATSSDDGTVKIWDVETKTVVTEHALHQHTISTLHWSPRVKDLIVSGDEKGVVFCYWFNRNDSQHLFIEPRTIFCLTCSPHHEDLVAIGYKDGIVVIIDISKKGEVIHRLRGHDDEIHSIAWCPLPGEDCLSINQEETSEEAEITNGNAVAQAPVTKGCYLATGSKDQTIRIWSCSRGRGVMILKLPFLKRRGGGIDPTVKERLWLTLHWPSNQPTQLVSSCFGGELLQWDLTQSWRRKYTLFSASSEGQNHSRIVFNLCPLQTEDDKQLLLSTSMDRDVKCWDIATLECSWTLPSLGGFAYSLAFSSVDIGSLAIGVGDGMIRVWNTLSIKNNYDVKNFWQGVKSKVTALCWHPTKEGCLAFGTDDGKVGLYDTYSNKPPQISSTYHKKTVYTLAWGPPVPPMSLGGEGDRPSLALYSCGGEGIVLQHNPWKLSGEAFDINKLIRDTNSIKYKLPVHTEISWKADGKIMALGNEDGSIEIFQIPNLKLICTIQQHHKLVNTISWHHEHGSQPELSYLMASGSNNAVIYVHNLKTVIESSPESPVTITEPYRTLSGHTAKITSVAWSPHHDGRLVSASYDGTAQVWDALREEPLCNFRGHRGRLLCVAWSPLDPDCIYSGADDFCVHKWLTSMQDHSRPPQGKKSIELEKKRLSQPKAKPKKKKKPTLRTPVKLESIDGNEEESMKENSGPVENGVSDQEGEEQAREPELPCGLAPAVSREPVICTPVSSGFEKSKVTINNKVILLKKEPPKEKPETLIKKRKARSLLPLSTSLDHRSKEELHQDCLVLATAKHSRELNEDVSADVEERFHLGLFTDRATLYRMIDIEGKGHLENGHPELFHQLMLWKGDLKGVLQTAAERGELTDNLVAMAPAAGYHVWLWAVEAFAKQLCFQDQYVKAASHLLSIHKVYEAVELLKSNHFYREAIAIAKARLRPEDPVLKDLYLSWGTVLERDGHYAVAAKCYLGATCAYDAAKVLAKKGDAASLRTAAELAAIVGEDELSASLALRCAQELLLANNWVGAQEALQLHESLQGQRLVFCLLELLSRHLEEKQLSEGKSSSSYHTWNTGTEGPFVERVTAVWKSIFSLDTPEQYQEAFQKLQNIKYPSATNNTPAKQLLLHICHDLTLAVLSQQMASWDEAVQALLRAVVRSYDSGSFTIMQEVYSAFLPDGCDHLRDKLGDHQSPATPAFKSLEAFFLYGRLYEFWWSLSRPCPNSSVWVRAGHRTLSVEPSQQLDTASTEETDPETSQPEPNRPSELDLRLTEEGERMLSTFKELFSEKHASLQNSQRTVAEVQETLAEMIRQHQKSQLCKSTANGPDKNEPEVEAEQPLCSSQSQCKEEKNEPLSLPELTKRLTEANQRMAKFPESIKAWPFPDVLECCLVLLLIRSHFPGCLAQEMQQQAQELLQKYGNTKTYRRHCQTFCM
inactive: alvocidib 0.023 | Tubastatin A -0.21 | [1] 0.027 | defactinib 0.031 | [2] -0.007 | encorafenib 0.011 | [3] 0.057 | alisertib 0.014 | [4] -0.019 | gefitinib -0.032 | lapatinib -0.025 | pictilisib -0.006 | crizotinib -0.069 | [5] -0.029 | duvelisib 0.001 | gandotinib -0.087 | tozasertib 0.009 | doramapimod 0.012 | bafetinib -0.053 | [6] 0.017

FBRSL1, A0A3B3IRR3
inactive: alvocidib -0.051 | Tubastatin A -0.004 | [1] -0.074 | defactinib -0.002 | [2] 0.008 | encorafenib 0.021 | [3] -0.03 | alisertib -0.018 | gefitinib 0.014 | pictilisib -0.064 | crizotinib 0.086 | [5] -0.114 | duvelisib 0.035 | gandotinib 0.032 | tozasertib -0.105 | doramapimod -0.161 | bafetinib -0.089 | [6] 0.146

ETFRF1 (UniProt Q6IPR1)
Chain of UniProt Q6IPR1 (Q6IPR1 whole entry, looked up): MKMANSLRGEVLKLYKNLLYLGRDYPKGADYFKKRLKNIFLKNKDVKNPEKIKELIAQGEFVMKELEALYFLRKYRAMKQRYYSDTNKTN
inactive: alvocidib 0.025 | Tubastatin A 0.032 | [1] -0.006 | defactinib -0.071 | [2] 0.021 | alisertib 0.003 | [4] -0.042 | gefitinib -0.009 | lapatinib 0.021 | pictilisib -0.01 | crizotinib -0.004 | [5] 0.112 | duvelisib -0.004 | gandotinib -0.087 | doramapimod -0.057 | bafetinib -0.039 | [6] -0.039

EDC4 (UniProt Q6P2E9)
inactive: alvocidib -0.012 | Tubastatin A -0.14 | [1] 0.015 | defactinib -0.008 | [2] -0.034 | encorafenib 0.009 | [3] -0.116 | alisertib 0.021 | [4] 0.021 | gefitinib -0.017 | lapatinib -0.025 | pictilisib -0.029 | crizotinib -0.01 | [5] -0.044 | duvelisib 0.016 | gandotinib -0.027 | tozasertib -0.016 | doramapimod -0.014 | bafetinib -0.043 | [6] 0.049

FAM120B (UniProt Q96EK7)
inactive: alvocidib -0.005 | Tubastatin A -0.063 | [1] 0.016 | defactinib 0.073 | [2] -0.02 | encorafenib 0.029 | [3] 0.034 | alisertib -0.007 | [4] -0.001 | gefitinib 0.021 | lapatinib 0.041 | pictilisib -0.012 | crizotinib -0.021 | [5] -0.018 | duvelisib -0.021 | gandotinib -0.051 | tozasertib -0.064 | doramapimod 0.021 | bafetinib -0.045 | [6] 0.045

FDFT1 (UniProt P37268)
inactive: alvocidib 0.002 | Tubastatin A -0.037 | [1] -0.033 | defactinib -0.048 | [2] -0.018 | encorafenib 0.047 | [3] -0.155 | alisertib 0.068 | [4] 0.018 | gefitinib 0.016 | lapatinib -0.037 | pictilisib -0.018 | crizotinib 0.062 | [5] -0.045 | duvelisib 0.19 | gandotinib 0.207 | tozasertib -0.004 | doramapimod 0 | bafetinib 0.018 | [6] 0.01

FAU (UniProt E9PR30)
inactive: alvocidib 0.073 | Tubastatin A 0.02 | [1] -0.087 | defactinib 0.003 | [2] 0.013 | encorafenib -0.04 | [3] 0.013 | alisertib 0.035 | [4] -0.016 | gefitinib -0.044 | lapatinib -0.018 | pictilisib 0.02 | crizotinib -0.055 | duvelisib 0.047 | gandotinib -0.105 | tozasertib -0.027 | doramapimod 0.071 | bafetinib -0.019 | [6] -0.121
active: [5] 0.293

FOXJ3 (UniProt Q9UPW0)
Chain of UniProt Q9UPW0 (Q9UPW0 whole entry, looked up): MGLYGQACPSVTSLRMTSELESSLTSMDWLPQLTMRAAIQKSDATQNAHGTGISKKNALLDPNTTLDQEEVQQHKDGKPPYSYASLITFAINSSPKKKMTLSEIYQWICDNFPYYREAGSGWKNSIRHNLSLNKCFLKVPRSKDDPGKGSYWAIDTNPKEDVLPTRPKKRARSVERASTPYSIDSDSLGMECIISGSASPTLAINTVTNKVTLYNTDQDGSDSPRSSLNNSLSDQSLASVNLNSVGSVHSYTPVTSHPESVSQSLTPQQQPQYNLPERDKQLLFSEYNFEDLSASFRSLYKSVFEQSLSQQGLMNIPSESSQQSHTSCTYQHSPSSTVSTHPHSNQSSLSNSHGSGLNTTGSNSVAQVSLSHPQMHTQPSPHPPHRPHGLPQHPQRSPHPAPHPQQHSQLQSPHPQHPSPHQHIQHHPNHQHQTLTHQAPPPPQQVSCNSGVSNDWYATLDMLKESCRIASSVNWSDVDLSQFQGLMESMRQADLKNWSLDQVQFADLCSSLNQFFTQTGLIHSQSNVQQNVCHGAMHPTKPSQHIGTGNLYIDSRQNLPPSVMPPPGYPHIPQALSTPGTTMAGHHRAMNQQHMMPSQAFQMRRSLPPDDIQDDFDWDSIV
inactive: alvocidib -0.009 | Tubastatin A -0.03 | [1] -0.031 | defactinib 0.014 | [2] 0.033 | encorafenib 0.055 | [3] -0.137 | alisertib -0.028 | [4] 0 | gefitinib 0.054 | lapatinib 0.039 | pictilisib -0.049 | crizotinib -0.053 | [5] 0.101 | duvelisib 0.035 | gandotinib -0.042 | tozasertib 0.021 | doramapimod 0 | bafetinib -0.139 | [6] -0.003
